The source of these data is ChEMBL document CHEMBL4513216, “Probing the Open Global Health Chemical Diversity Library for Multistage-Active Starting Points for Next-Generation Antimalarials” (ACS Infect Dis, 2020).

In all, about 69,000 compounds went through this assay and about 8,600 (12%) showed an effect of 50% or more. The full list was thinned out, with strong results kept by preference.

The assay has as its system Plasmodium berghei. Nature of the assay: Screen against P. berghei liver stage (PbLuc), transformed with Luciferase, at 10uM. Format: functional, HepG2. Conditions: tested at 10 uM.
For the compound `CC(C)n1ccnc1CN1CCOC(CC2CCCCC2)C1` (configuration not stated), the INHIBITION is given as 50%.
With `CC(C)OCCOCc1cccc(NC(=O)NCc2ccncc2)c1`, the INHIBITION is reported as -18.2%.
As for `Cn1c(N2CC[C@H](O)C2)nc2cc(C(N)=O)ccc21`, the figure is 14.3%.
On to `Cc1nc(CN2CCN(C(=O)CCc3nc(C(C)(C)C)no3)CC2)cs1`, for which the INHIBITION is given as 30.8%.
Next, `COCCNC(=O)Cn1c(C)cc2nc(SC)n(CC(C)C)c(=O)c21`: 89.9%; `O=C(O)C1(n2ccnc2)CCN(Cc2cc3ccccc3o2)CC1`: 30.9%.
For the compound `CCc1nc(N2CCOCC2)ncc1C(=O)NC(c1cccs1)C(C)C` (configuration not stated), the INHIBITION is 29.5%.
Next, `CN(C)S(=O)(=O)c1ccc(=O)n(CC2CCCO2)c1` (configuration not stated): -28.9%; `CNc1nc(N2CCN(C3CCCCC3)C(CCO)C2)nc2c1CCC2` (configuration not stated): 12%.
`CN1CC2(CCCN(Cc3nnc(-c4cccc(F)c4)o3)C2)OC1=O` (configuration not stated): the INHIBITION stood at 19.4%.
For `Cc1ccc(OCC(O)CN2CCC(Cn3cccn3)CC2)cc1` (configuration not stated), the INHIBITION was 28.5%.
Next, `CCc1nc(C2CCCN(C(=O)c3ccc(OC)cc3)C2)no1` (configuration not stated): -31.8%.
As for `CC(C)(C)c1n[nH]cc1CNCC1CCN(CC(F)(F)F)C1` (configuration not stated), the figure is -35.2%; as for `CCN1CCN(C(=O)Cc2ccc(S(=O)(=O)C(F)F)cc2)CC1`, 55.9%; as for `Cc1noc(C(C)N2CCN(Cc3cccc(C#N)c3)CC2)n1` (configuration not stated), 21.5%.
On to `COCCC(=O)N1CC2(CCN(Cc3ccccc3Cl)CC2)C1`, for which the INHIBITION is 69.5%.
Next, `Cc1noc(C)c1CN1C[C@H](OCC(=O)N(C)C)[C@H]2OCCC[C@H]21`: 10.5%; `CS(=O)(=O)NC1CCN(C(=O)NCc2cc[nH]n2)CC1`: 8.64%; `Cc1nc(C)c2c(n1)CCN(Cc1ccco1)CC2`: -53.2%.
Next, `O=C1COC2(CCN(c3ccccn3)CC2)CN1`: -23.3%; `Cn1nc(C2CCN(C(=O)Cc3cccc(F)c3)CC2)c2cccnc21`: 46.6%; `CCCC(=O)N(C)Cc1nc(N2CCCC2)ncc1-c1ccncc1`: 14.855%.
For the compound `Cc1ccsc1-c1cccc(-c2ccn(CC3CCNC3)n2)c1` (configuration not stated), the INHIBITION amounted to 72.6%.
As for `O=C1CC(c2ccc3c(c2)OCO3)c2cn[nH]c2N1` (configuration not stated), the figure is 6%; as for `COc1ccc(C(=O)N2C[C@@H](O)[C@H](NCCc3ncccc3C)C2)cc1`, -15.3%.
On to `Cc1cccnc1NC(=O)NCc1cccnc1OC(C)C`, for which the INHIBITION is reported as 19.4%.
Turning to `O=C(NCc1ccccn1)[C@@H]1CCO[C@@H]2CCN(Cc3ccoc3)C[C@H]21`, the INHIBITION worked out at 54.6%.
Turning to `O=C(NCCc1cc(F)ccc1F)NCC(O)C1CC1` (configuration not stated), the INHIBITION was determined as 14.9%.
As for `Cc1nc2ccc(C(=O)N3CCC(COc4ccccn4)CC3)cc2[nH]1`, the INHIBITION is recorded as -6.73%.
As for `COCCOC(=O)N1CC2=CC(C)(C)COc3ccc(OC)c(c32)C1`, the figure is -3.5%.
Turning to `COc1ccccc1-c1noc(CNc2ccc(F)cc2OCCO)n1`, the INHIBITION amounted to 13.7%.
Next, `CC(Cc1cccc(Cl)c1)NC(=O)Nc1cnn(CC(N)=O)c1` (configuration not stated): -11.4%; `COC(=O)c1ccc(N(C(=O)c2ccncc2)C(C)C)c(C)c1`: 7.18%.
Next, `CN(C)CC1(O)CCCN(C(=O)Cn2nc3ccccc3n2)CC1` (configuration not stated): -21.8%; `O=C(c1ccc(Cl)o1)N1CCCC1c1nnc2n1CCCCC2` (configuration not stated): 29.8%.
Next, `O=S(=O)(c1cccnc1)N1C[C@@H]2COC[C@]2(CN2CCOCC2)C1`: 55.5%; `CCS(=O)(=O)N1CCC2(CC1)CN(CC1CCOC1)c1ccccc12` (configuration not stated): 73.8%.
On to `COc1ccc2c(c1)C(C(=O)NCCCN1CCN(C)CC1)CC(=O)N2` (configuration not stated), for which the INHIBITION is on record as 26%.
As for `Cc1occc1C(=O)NCC(=O)NCCCOc1ccc(F)cc1`, the figure is 54.5%; as for `NC(=O)C1(c2cnccn2)CCCN1Cc1ccc(F)c(F)c1` (configuration not stated), 20.8%; as for `COC1COC2(CCN(C(=O)c3cnc(C)cn3)CC2)C1` (configuration not stated), -21.7%.
As for `Cc1cc(=O)n2ncnc2n1CC(O)c1cc(Cl)ccc1Cl` (configuration not stated), the figure is 29.8%; as for `Cc1nn(C)c(Cl)c1C1CCCN1Cc1nc(C2CC2)no1` (configuration not stated), 37.4%; as for `COc1cccc(CN2CCc3nc(C(=O)NCC(C)C)sc3CC2)c1`, 84.5%.
Turning to `Cc1noc(C)c1-c1nc(C2CCCNC2)ccc1CO` (configuration not stated), the INHIBITION came out at -15.3%.
Regarding `CS(=O)(=O)CCCNC(=O)C1(c2cccc(Cl)c2)CC1`, the INHIBITION is recorded as 28.3%.
For `Cc1ncccc1O[C@H]1CCN(C(=O)Cc2cccs2)CC[C@@H]1O`, the INHIBITION came out at 42.9%.
Next, `Cc1noc(C)c1CN1C[C@H]2CC[C@@H](C1)N(Cc1cc(F)cc(F)c1)C2`: 0.818%; `COCCN1CCCn2cnc(CNC3CCCC3)c2C1`: 55.5%; `Fc1ccc(CN2CCCN(Cc3cscn3)CC2)cc1`: -12.5%.
As for `CCc1noc(C(C)N(C)CC(=O)Nc2cccc(C)c2C)n1` (configuration not stated), the figure is 41.4%; as for `Cn1cc([C@@H]2CN(S(=O)(=O)c3ccccc3F)C[C@H]2N)c2ccncc21`, 18%.
